Whole data set: some 33,000 sequences, median “E-score (-0.5 to 0.5)” near -8e-05, cut for the highest 2% near 0.23. The entries come from a sample that favours the highest values as a whole.
Each sequence was assayed against T1, Nrg2 (UniProt P38082) (assay: PBM E-score (8-mer binding enrichment) (E-score (-0.5 to 0.5)); higher = stronger / more preferred TF binding). Conditions: protein concentration: 100 nM; construct: GST-full length.
T1 sequence: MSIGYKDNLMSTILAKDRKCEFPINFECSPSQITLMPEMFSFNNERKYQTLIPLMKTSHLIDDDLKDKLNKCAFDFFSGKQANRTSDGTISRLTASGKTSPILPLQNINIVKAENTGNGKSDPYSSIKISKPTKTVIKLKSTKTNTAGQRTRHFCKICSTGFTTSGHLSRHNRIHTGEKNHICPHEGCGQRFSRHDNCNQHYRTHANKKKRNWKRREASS
How it was run: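 E-scores (a modified Wilcoxon-Mann-Whitney statistic) were assigned by the Universal PBM Analysis Suite to every ungapped eight-base word pooled with its reverse complement. The input came from universal all-10-mer Agilent arrays made double-stranded by primer extension and probed with GST-tagged yeast transcription factors at about 100-200 nM. Fluorescent anti-GST detected bound protein, and masliner normalised the scans.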

Sequence	PBM E-score
CCGCGGGA	0.284
AAATTATA	0.175
ATCAACCG	0.0105
AGGTCCAC	-0.199
CGAGGAAA	0.0442
CAACCTAA	0.059
AAGGATTC	-0.124
CCGAATTA	-0.00177
GTTGATGA	0.0639
GATACACC	0.0324
ACCCGTGG	-0.111
ATCCCTCG	0.0848
ATACAACG	0.0553
GATACAAA	0.18
CGGTCTAA	-0.118
AATAATAT	0.283
AATACAAA	0.269
CTTAAAAC	0.0325
AGCGGTAG	-0.196
AACAATAC	0.202
GCGACCAC	-0.0633
CTTCGTCC	-0.114
AAATTGGC	-0.012
GGCAGAAA	0.286
AAGGCGGG	-0.208

Sequence	PBM E-score
GCTTCTCA	0.00982
AAATCGAA	0.111
TGACCCCA	0.0468
AACTACTC	0.184
GGAACAAC	0.133
AGGCCGGG	-0.266
ACGAGGGC	0.0428
GGCGGGGA	0.249
CTCTGCAG	-0.0279
AGGGTACC	0.0534
TACAAACA	0.243
ATTGATAG	-0.0275
AAAATGAC	0.0768
AGGGGTAC	0.142
GAACGCTC	-0.107
AGGGACGA	0.248
CGGGTCTA	-0.0249
GATATTAA	0.147
GACCGGAC	-0.168
CAGGGATG	0.211
GCCCTTGA	-0.00607
CTGTGCTC	0.0672
GTTGGTCA	0.229
AAGGGTAG	0.0465
CCCCCTGA	-0.00244

Sequence	PBM E-score
CGGCCTTA	0.0601
AGGGTCTA	0.356
CAGCGTTC	0.0488
CCGGAACA	-0.0209
CCCTGGAG	0.05
AACCCTAG	0.0468
CTTAACAA	0.107
ACTATTAA	0.175
GCGCTACC	-0.139
GGCAATTA	0.103
ACGTGGTG	-0.139
GCTACCCA	-0.152
GTTAGTTA	0.0784
AGGACCCG	0.0935
ATATACAC	0.081
GAGCGCGC	0.263
AGCGAACA	0.0707
TGAATCAA	0.232
CCCGACAA	0.261
GGATACAA	0.0295
CGGTCCAC	-0.222
AGTGCAAA	0.258
GATACCCC	0.0656
ACGGAAGC	-0.0173
AAAGTTCG	0.127

Sequence	PBM E-score
ATACGCAG	-0.235
ATATAAAC	0.255
CAGAGGGG	-0.314
ATGACAAG	0.142
CCATAGTA	0.0238
GCTGTGTA	-0.051
CAACAAGG	0.186
CGTATTAG	0.0345
AGACAGTA	0.0173
ATTTTGAG	0.0761
GTGGCAGA	-0.276
CATCTCTC	0.148
ATTAATTA	0.117
GCCGAAAC	-0.0148
AGTAGTAT	0.114
ATGGAATG	-0.0148
AATCTAAC	0.0101
GTGAGCAA	-0.0485
CGCGGATA	0.246
AGGGCCCG	0.0729
AAGTCTAT	-0.0746
AAGCTGAG	-0.00374
ATATAACA	0.078
GCAGCGTA	-0.128
GGGGACTA	-0.0994

Sequence	PBM E-score
AAATATAC	0.0852
CAATGCGC	0.145
CGCCGGAC	0.0155
GAACCCCA	0.26
AACAGATG	-0.0815
AATAGTTG	0.248
CAACAGGA	-0.152
ATTGCGTA	0.145
ATCCTCAG	0.1
CAGGTCCA	0.0188
TCCAATAA	0.0718
CACGCGAA	-0.135
GAAAGAAC	0.0456
GTGAACGA	-0.00481
CTTGTGCC	-0.222
CACCTGTC	0.0208
CCTTCGCC	-0.31
ATCGCATG	0.188
GGTGCCTA	-0.0877
TCATAAAA	-0.032
GAGGGCCC	0.151
CTTCTCTA	-0.137
GTTATAAA	0.0259
AACAATCG	-0.0412
GCGCGATA	0.254

Sequence	PBM E-score
TAAAATGA	0.254
ACGGCGCG	0.214
ATTCTTTA	-0.0742
AATTCGCA	0.229
AACTGCAC	0.0736
ACCATCGC	0.139
GTAACCCA	0.229
ACGAGGAC	-0.0285
TGCGACAA	0.0655
GTTAACAA	0.254
CTCCGAAA	-0.0954
AGCGACCA	-0.0183
GCTGAAAC	-0.139
ATTATCGC	0.254
ACGAAGAC	-0.135
GTCCCTGA	0.356
AACAATAA	0.26
AAGGGACT	0.123
GTGTAGAA	-0.191
CCTGATAC	0.229
AACGAAAT	0.251
CCGACGAC	0.00776
AAGGATTA	-0.0123
TATTAAAA	0.262
AAAAGCGT	-0.0481

Sequence	PBM E-score
GCTATCTA	-0.0754
AACGCGGA	0.0806
CTTGCGCC	-0.0573
AATATCGG	0.137
CGTGCCAA	-0.033
CCTTTAAG	-0.0435
AATTTATC	0.312
AGGGAATA	0.245
GGGCGCCA	0.191
ATCAAAAA	0.237
AGCATCGC	-0.0887
ATGAGTAA	0.0697
ATCTAACC	0.0422
CCTACGCA	-0.133
TACACCTA	0.0327
ATTTTCGC	0.131
ATTGATAC	0.274
ATGGCCTC	-0.0922
GAGGGACA	0.0412
GTGGATTA	0.0668
CTTCGAAC	0.108
CTGTAGTA	0.245
CGACGGTA	0.0706
AGAGATTA	0.0613
CGCATATA	0.0344

Sequence	PBM E-score
TAATATAA	0.302
AGACCCAC	0.0598
GTCAAACA	-0.117
ATGGACCC	0.206
ACTAAATG	-0.0439
AGAATCAG	0.272
ACCCTGCC	0.0806
AATGCACC	0.0152
GCTGAAGA	-0.0685
ACCCCTGA	0.297
AGCAGACC	0.135
AAATCGAG	0.0129
AAGGGATC	0.135
GTAGGCGA	0.0848
ATTTGTTA	0.113
ACCTGCAG	-0.0488
ACAGGGAG	-0.147
ACCCTTGC	0.268
AAGCAACG	0.161
CCGCCCCC	-0.406
CCTGGGTA	-0.159
GTCTACTA	0.0788
ACCCCATG	0.217
ACGAACGC	0.267
ATTAATCA	0.171

Sequence	PBM E-score
ATGATGAA	0.31
TATTACCA	0.0363
AGCACAAC	0.0937
AGTATAAT	0.257
GATAATTA	0.0635
TATCCGAA	-0.0137
CCCGCGCG	0.178
GTCAGCAC	-0.0154
AATGCAAG	0.0402
CAATATAA	0.212
AGGGTCTC	0.308
AATCGAGG	0.248
CGGGTCAG	0.023
AACCTCGA	0.0566
GTCAGGGA	0.18
TGCCAACA	0.0266
AATAAATT	0.215
AAGATTCA	0.0877
TGACGTCA	0.279
AGCTCTGA	-0.199
ACGGTCCC	-0.00846
GAACAAAC	0.323

— the supplement of paper PMC3334620
